This is a sample that favours compounds with a hit; in the whole collection about 7.8% have one here.
HCMV inh: human cytomegalovirus inhibition. HFF cells, HCMV-luciferase reporter, 72 h; stronger effect = lower value. activity change, negative = inhibition, % at 57.5 µM. 410,000 compounds, 4.5% hits; in the data active = activity change below about -60%; inconclusive = no clear call, values can overlap the other calls; inactive = above about -39%; also: % is scaled to controls: 0 for no effect and ±100 for the full control effect
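Two-dose cell screen: HFF monolayers treated with compounds and infected with luciferase-expressing HCMV at 1 PFU/cell, 72 h at 37C, then lysed for luciferase measurement.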
VACV mCherry inh: inhibitors of vaccinia virus infection (mCherry reporter signal) | Vaccinia virus mCherry reporter infection, fluorescence | Potency, µM (highest dose often 36.5 µM), without a hit: at the top dose activity change, negative = inhibition, usual class: inhibitors | 310,000 compounds, 0.63% hits; calls by dose curve; tested in A549 cells; also: potency is read from the fitted curve at half-maximal effect; % is scaled to controls: 0 for no effect and ±100 for the full control effect; nearly all actives have a fitted effect of over 35% in size
Lassa entry inh: inhibitors of Lassa virus binding or cell entry | Lassa virus pseudotype entry inhibition, cell reporter | Potency, µM (doses to about 37.9 µM), for inactives: top-dose activity change, negative = inhibition, most hits filed as inhibitors | 300,000 compounds, 1.2% hits; calls by dose curve; tested in HEK293 cells; also: potency is read from the fitted curve at half-maximal effect; % is scaled to controls: 0 for no effect and ±100 for the full control effect; nearly all actives have a fitted effect of over 50% in size
HCV inhibitor: HCV inhibition | 340,000 compounds, 3.4% hits | Huh7.5.1 HCVcc-Cre infection, luciferase reporter, 44 h | Potency, µM (series often up to 41.8 µM), for inactives: top-dose activity change, negative = inhibition, actives largely listed as inhibitors; also: potency is read from the fitted curve at half-maximal effect; % is scaled to controls: 0 for no effect and ±100 for the full control effect
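Infectious HCVcc-Cre (~0.5 moi) was added to cells just after compound, with cells seeded 4 h earlier at 1,000 per well. Luciferase activity after 44 h culture reported infection; substrate was incubated 15 min at room temperature before reading.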
Marburg entry inh: Marburg virus entry inhibition; Marburg virus pseudotyped entry inhibition, cell reporter; Potency, µM (top dose mostly 37.8 µM), inactives show at the top dose activity change, negative = inhibition, usual class: inhibitors; 300,000 compounds, 1.8% hits; AID 540276; calls by dose curve; tested in HEK293 cells; also: potency is read from the fitted curve at half-maximal effect; % is scaled to controls: 0 for no effect and ±100 for the full control effect
VACV Venus inh: vaccinia inhibition (Venus reporter); Vaccinia virus Venus reporter expression, fluorescence; Potency, µM (highest dose often 36.5 µM), for inactives: at the top dose activity change, negative = inhibition, most hits filed as inhibitors; 330,000 compounds, 0.46% hits; AID 720580; calls by dose curve; tested in A549 cells; also: potency is read from the fitted curve at half-maximal effect; % is scaled to controls: 0 for no effect and ±100 for the full control effect; nearly all actives have a fitted effect of over 30% in size
HeLa G2M arrest: HeLa G2/M cell cycle arrest induction; shares compounds with Marburg entry inh; HeLa cell cycle G2/M arrest, Hoechst DNA content imaging; Potency, µM, usual class: inhibitors; 25 compounds, 60% hits; AID 2441
WI-38 cytotox: toxic to WI-38 fibroblasts in PNC inhibitor counter-screen | shares compounds with Marburg entry inh | 120 tested, under 10 active | Potency, µM (top dose mostly 46.1 µM), for inactives: top-dose activity change, negative = cytotoxicity, usual class: inhibitors | WI-38 normal lung fibroblasts, ATPLite luminescence ATP viability, 24 h
PNC assembly inh: confirmation of perinucleolar compartment assembly inhibitors; shares compounds with Marburg entry inh; PC3M PTB-GFP, PNC prevalence imaging, 16 h; Potency, µM (titrated, usually from 46.1 µM), inactives show top-dose activity, negative = PNC inhibition, most hits filed as inhibitors; 120 compounds, 50% hits
PC3M casp3-7: PC3M caspase 3/7 activation by PNC inhibitor hits; shares compounds with Marburg entry inh; PC3M-GFP caspase 3/7 activation, luminescence, 24 h; activity change, positive = activation, % at 46.1 µM; 120 tested, under 10 active
An asterisk follows results filed as active; i = inactive; ? = inconclusive; / = no result shown; ! = repeats disagree; [ ] = remark or other dose. Unless noted, calls follow the shape of the dose curve; as a rule, active = well fitted curve in the direction sought with a large enough effect; inconclusive = small, poorly fitted or top-dose-only effect, or another doubt; inactive = no such curve, though single readings can be large; an effect the other way counts as inactive or inconclusive.

SMILES | HCMV inh | VACV mCherry inh | Lassa entry inh | HCV inhibitor | Marburg entry inh | VACV Venus inh | WI-38 cytotox | PNC assembly inh | PC3M casp3-7 | others
CCc1nnc(NC(=O)CSc2nc3c([nH]c4ccccc43)c(=O)n2-c2ccc(F)cc2)s1 | -7.8 | -16.0% | -0.6%[46.1 µM] | / | / | -2.2% | / | / | /
CCCS(=O)(=O)N1CC(=O)N(c2cccc(Cl)c2)C(C)(C(=O)NC2CCCCC2)C1 (stereo not drawn) | 0.0 | -4.0% | 0.5%[46.1 µM] | / | / | -9.0% | / | / | /
COc1cc(C(=O)Oc2ccccc2/C=N/NC(=O)c2ccc(Cl)cc2)cc(OC)c1OC | -99.3* | ? | 11.2µM* | 2.82µM* | 11.6µM* | ? | ? | ? | -3.0
CC(C)C[C@H]1C(=O)N2CCC[C@H]2[C@]2(O)O[C@](NC(=O)C3C=C4c5cccc6[nH]c(Br)c(c56)C[C@H]4N(C)C3)(C(C)C)C(=O)N12 (stereo partly drawn) | -26.2 | -15.2% | / | ? | / | -28.8% | / | / | /
CC(=O)Nc1cccc(Oc2ncnc3scc(-c4ccc(C)cc4)c23)c1 | -66.3* | / | ? | ? | -17.8% | / | 27.0% | -1.2% | -4.7
Cc1ccc(S(=O)(=O)N(C)c2ccc(OCC(=O)Nc3nc4ccccc4s3)cc2)cc1 | -80.5* | ? | ? | ? | 14.6µM* | -26.0% | -19.5% | ? | -9.8
O=C(Cc1cccs1)Nc1nc2c(s1)CCCC2 | -73.1* | / | 2.59µM* | ? | 0.58µM* | / | 7.6% | 8.91µM* | -17.3
O=c1[nH]cnc2c1C(c1ccccc1[N+](=O)[O-])c1c(nc[nH]c1=O)O2 | 57.4 | / | -6.0% | 9.1% | 1.0% | / | ? | -21.5% | 1.2
COc1ccc(CNC(=O)c2cnc3sc(N4CCC(C)CC4)nn3c2=O)c(OC)c1 | 5.3 | -26.9% | 10.1%[46.1 µM] | / | / | -20.2% | / | / | /
O=C(N/N=C/c1c(O)ccc2ccccc12)c1cccc(C(F)(F)F)c1 | -105.0* | 3.55µM* | ? | ? | 2.59µM* | ? | -18.4% | ? | 7.6
C=CCn1c(SCC(=O)O)nc2sc(CC)cc2c1=O | -10.4 | i | -1.2% | 7.1% | 21.1%[46.1 µM] | -2.5% | / | / | /
O=C(NCc1ccco1)C1CCN(Cc2ccc(F)cc2)CC1 | 2.4 | / | 14.7% | -6.7% | 1.6%[46.1 µM] | -6.8% | -5.5% | -6.0% | -1.8
CN1CCCC(CN(C)C(=O)c2cnn(-c3nccc(-c4ccccc4C(F)(F)F)n3)c2C2CC2)C1 (stereo not drawn) | / | -0.1% | / | / | / | -5.2% | / | / | /
COCCN(C)C(=O)c1cnn(-c2ncc3c(n2)-c2ccccc2CCC3)c1C1CC1 | / | -7.6% | / | / | / | 2.9% | / | / | /
CC12CCC(C(=O)NC(c3ccccc3)c3ccccc3)(OC1=O)C2(C)C (stereo not drawn) | 61.5 | / | ? | 13.2% | 1.3% | / | -9.7% | 15.0% | -1.1
Cc1ccc(CCNC(=O)c2c3c(nc4ccccc24)C(=O)N(C2CCCCC2)C3)cc1 | 8.4 | -14.5% | -30.0%[46.1 µM] | / | / | -15.1% | / | / | /
CCCCN(C(=O)Nc1ccc(Cl)cc1)C1CCN(C(C)=O)CC1 | 24.9 | -10.3% | ? | 18.9% | 5.8% | -11.8% | 4.1% | -11.0% | -0.8
O=C(NC(Cc1c[nH]c2ccccc12)C(=O)Nc1ccc(OC(F)(F)F)cc1)c1cccs1 (stereo not drawn) | -97.0* | ? | 2.06µM* | ? | 2.59µM* | -25.8% | -10.1% | 7.08µM* | -2.7
Cc1ccc(Nc2cc(C)nc(-c3ccccc3O)n2)cc1 | 25.9 | / | 7.7% | ? | ? | / | / | / | /
Cc1c(C)c2cc3c(c(C)c2oc1=O)OCN(CCc1ccccc1)C3 | 14.8 | -14.7% | 14.0%[46.1 µM] | / | 5.0%[46.1 µM] | 0.4% | / | / | /
COc1ccc(-c2csc(NC(=O)c3ccc(OCC(=O)N4CCOCC4)c(OC)c3)n2)cc1 | -23.7 | -18.5% | ? | ? | ? | -19.0% | 1.9% | ? | -7.9
Nc1nc(N)c2nc(-c3ccccc3)c(N)nc2n1 | ? | ? | ? | 13.3%[8.37 µM] | 2.82µM*! | ? | / | / | / | HeLa G2M arrest=10*
CN(C(=O)CSc1nc2ccc(NC(=O)c3ccccc3F)cc2s1)c1ccccc1 | 12.8 | -6.5% | ? | / | ? | ? | / | / | /
COc1cccc(CNc2cccc3cccnc23)c1O | 26.9 | / | -19.0% | -3.4% | 17.2% | / | -8.7% | 6.8% | 0.9
O=[N+]([O-])c1cc(/C=N/Nc2nc3ccccc3[nH]2)c(O)cc1O | -98.8* | 2.82µM* | 10µM* | ? | 8.91µM* | ? | -16.2% | 28.2µM* | -23.3
SMILES | HCMV inh | VACV mCherry inh | Lassa entry inh | HCV inhibitor | Marburg entry inh | VACV Venus inh | WI-38 cytotox | PNC assembly inh | PC3M casp3-7 | others
Cc1ccccc1C(=O)NNC(=S)Nc1cccc(C(F)(F)F)c1 | -13.1 | ? | ? | ? | ? | ? | -3.3% | -19.7% | -6.6
COc1ccc2cc3cc(C(=O)Nc4cc(OC)c(OC)c(OC)c4)oc3nc2c1 | -12.5 | / | ? | ? | -29.8% | / | / | / | /
Cc1ccc(-n2cc(-c3ccccc3)c3c(NN4CCOCC4)ncnc32)cc1 | ? | ? | -8.7% | -13.7% | 2.8% | ? | 16.5% | -20.5% | -2.2
COCc1ccc(CN2CCOc3ccc(C4=CCCCC4)cc3C2)o1 | / | -6.9% | / | / | / | 1.1% | / | / | /
C=C(Nc1ccc(OC)cc1)C(=O)OC | / | / | / | / | 3.6%[14.2 µM] | / | / | / | /
CC(C)c1ccc(S(=O)(=O)/N=C2/C=C(Sc3ncn[nH]3)C(=O)c3ccccc32)cc1 | / | 11.2µM* | ? | 2.51µM* | ? | ? | -4.3% | ? | -4.2
Cc1ccc(CNc2ncnc3c2c(-c2ccccc2)cn3-c2cccc(Cl)c2)cc1 | -7.2 | -7.3% | 5.5%[46.1 µM] | / | / | -8.1% | / | / | /
O=C(COC(=O)Cc1ccsc1)NCC1CCCCC1 | 15.1 | i | -4.4% | -11.5% | 3.2%[46.1 µM] | -4.4% | -9.1% | -12.7% | -0.1
Cc1cccc(/C=C(\c2nc3ccccc3[nH]2)S(=O)(=O)c2ccccc2)c1 | -98.3* | ? | ? | 11.2µM* | 12.6µM* | ? | ? | 22.4µM* | -9.8
CCOC(=O)OC[C@H]1O[C@H](c2ccc(C(C)=O)cc2)C=C[C@H]1Oc1ccc(-c2ccccc2)cc1 | / | / | ? | / | 2.8%[14.2 µM] | / | / | / | /
CN(c1ccccc1)S(=O)(=O)c1ccc(C(=O)NCc2ccc(F)cc2)cc1 | 19.2 | / | / | -20.2% | / | / | / | / | /
CC(=O)Nc1nc2ccccc2n1Cc1ccccc1 | -10.8 | -14.0% | -12.7% | -3.9% | -25.8% | -4.5% | / | / | /
Cn1c(=O)n(CC(=O)O)c(=O)c2c1nc1n2CCCN1CCc1ccccc1 | -12.9 | / | / | 7.2% | / | / | / | / | /
